# Screening results as filed in PubChem.
# FMDV antiviral = High Throughput Screening for Foot and Mouth Disease Virus Antivirals | FMDV antiviral cell-based qHTS | Potency, µM (doses to about 57.9 µM), inactives show top-dose activity change, negative = inhibition, most hits filed as inhibitors | 410,000 tested, 1.2% active; calls by dose curve; tested in HEK293T cells; note: read-out not given here; potency is the fitted concentration of half-maximal effect; nearly all actives have a fitted effect of over 45% in size
# HCV inh = qHTS Assay for Inhibitors of Hepatitis C Virus (HCV) | 340,000 tested, 3.4% active | Huh7.5.1 HCVcc-Cre infection, luciferase reporter, 44 h | Potency, µM (titrated, usually from 41.8 µM), without a hit: at the top dose activity change, negative = inhibition, most hits filed as inhibitors | AID 651820, 2012; active = well fitted inhibition curve with a large enough effect; inconclusive = small, poorly fitted or top-dose-only effect, or another doubt; inactive = no such curve, though single readings can be large or run the other way; note: potency is the fitted concentration of half-maximal effect
#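 After 44 h co-culture of compound, cells and HCVcc-Cre (~0.5 moi), substrate is added for 15 min at room temperature and luciferase measured over 15 sec. Cells were seeded at 1,000/well and pre-cultured 4 h.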
# Lassa entry inh = qHTS for Inhibitors of binding or entry into cells for Lassa Virus. AID 540256, 2011. Lassa virus pseudotype entry inhibition, cell reporter. 300,000 tested, 1.2% active. Potency, µM (doses to about 37.9 µM), without a hit: at the highest dose activity change, negative = inhibition, usual class: inhibitors; calls by dose curve; tested in HEK293 cells; note: potency is the fitted concentration of half-maximal effect; nearly all actives have a fitted effect of over 50% in size
# Marburg entry inh = qHTS for inhibitors of binding or entry into cells for Marburg Virus; 300,000 tested, 1.8% active; Potency, µM (series often up to 37.8 µM), inactives show top-dose activity change, negative = inhibition, hits mostly inhibitors; Marburg virus pseudotyped entry inhibition, cell reporter; calls by dose curve; tested in HEK293 cells; note: potency is the fitted concentration of half-maximal effect
# HCMV inh = qHTS Assay for inhibitors of the human cytomegalovirus (HCMV) | HFF cells, HCMV-luciferase reporter, 72 h; active compounds read low | activity change, negative = inhibition, % at 57.5 µM | 410,000 tested, 4.5% active | AID 1259415, 2018; in the data active = activity change below about -60%; inconclusive = no clear call, values can overlap the other calls; inactive = above about -39%
#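 Two-dose cell screen: HFF monolayers treated with compounds and infected with luciferase-expressing HCMV at 1 PFU/cell, 72 h at 37C, then lysed for luciferase measurement.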
# Starred values were filed as active, the others as inactive; ? = inconclusive; nt = no result given; + = active, no number; [ ] = remark or other dose. Compounds with a hit are over-represented: about 7.9% of the library has one in this group of screens. % is set by controls: 0 for no effect and ±100 for the full control effect.
SMILES,FMDV antiviral,HCV inh,Lassa entry inh,Marburg entry inh,HCMV inh
O=C(NC(=O)c1ccccc1O)c1ccc2c(c1)CCO2,-13%,-4%,11µM*,?,-10
O=C(N/C(=C/c1cccs1)C(=O)N1CCCCCC1)c1ccccc1,63%,15%,-10%[14.3 µM],21%,-98*
COc1ccccc1OCCn1cc(/C=N/NC(=O)c2ccncc2)c2ccccc21,?,-22%,?,7%,-6
CN(C)c1ccc(-c2cc(O)c3ncccc3c2)cc1,31%,nt,nt,nt,-97*
COc1cccc(C=C(C#N)C(=O)c2ccccc2)c1,-2%,nt,nt,nt,3
O=C1N(Cc2ccccc2Cl)c2ccccc2C1(O)c1c[nH]c2ccccc12 (stereo not given),-21%,nt,-21%[46.1 µM],3%[46.1 µM],-94*
COc1ccc(C)cc1-n1c(SCC(=O)NCc2ccco2)nc2c([nH]c3ccccc32)c1=O,-21%,nt,-13%[46.1 µM],nt,?
Cc1ccc(NC(=O)C(C)OC(=O)c2ccc(NS(=O)(=O)c3ccc(F)c(F)c3)cc2)cc1 (stereo not given),?,?,?,?,-37
COc1cc(C2C=C(C34CC5CC(CC(C5)C3)C4)NC(=S)N2)cc(OC)c1OC (stereo not given),-2%,-25%,?,?,-28
COc1ccc(OC)c(CNC(=O)Cc2ccc(NC(=O)N3CCCCc4ccccc43)cc2)c1,-16%,nt,?,nt,11
O=C(c1ccc2c(c1)OCO2)N1CCOc2ccc(CN3CCC(Oc4cccnc4)CC3)cc2C1,-13%,nt,nt,nt,nt
COC(=O)N/N=C/c1ccc(-c2cc(Cl)ccc2Cl)o1,-10%,-24%,7%,-24%,-6
CCOCCn1ccc2c(OCC(=O)Nc3cc(C)cc(C)c3)cccc2c1=O,-20%,nt,-3%[46.1 µM],nt,8
Cc1oc(-c2ccccc2NC(=O)c2ccccc2)nc1CNC(=O)c1c(-c2ccccc2)noc1C,3%,nt,nt,nt,nt
CN1OC(C)(CC(=O)Nc2ccccc2)N=C1c1ccc(Br)cc1 (stereo not given),nt,nt,nt,nt,-12
C=CCN(c1ccccc1)S(=O)(=O)c1cccc(C(=O)Nc2cccc(C)n2)c1,?,14µM*,?,?,-25
CCOC(=O)c1c(NC(=O)/C=C/C(=O)O)sc(C)c1-c1ccc(C(C)(C)C)cc1,18µM*,?,?,10µM*,?
Cc1ccc(-n2c(C)nn(Cc3ccc([N+](=O)[O-])cc3)c2=O)cc1,-13%,-12%,-27%,-10%[46.1 µM],-82*
O=C(N/N=C/c1c[nH]c2ccccc12)c1ccc(Cl)cc1,52%,?,8%,?,-39
CC(C)(C)OC(=O)NNC1CC(=O)N(c2ccccc2F)C1=O (stereo not given),-21%,3%,12%,5%,-71*
Cc1cccc(NC(=O)C2CCN(S(=O)(=O)c3c(C)noc3/C=C/c3ccco3)CC2)n1,0%,?,-18%,-39%,-66*
Cc1ccc(C(C)C)c(OCC(=O)Nc2ccc3c(c2)nc(CCN2CCCCC2)n3C)c1,-20%,10µM*,nt,nt,-81*
CCc1nc2ccccc2c(C(=O)Oc2cccc3cccnc23)c1C,-12%,2.2µM*,1%,6%,27
O=C(Nc1ccc2nc(-c3ccccc3)[nH]c2c1)c1ccco1,19%,?,?,?,-67*
CC(=O)c1ccc(N2CCN(Cc3cc(=O)n4c(-c5ccccc5)csc4n3)CC2)cc1,-25%,13µM*,?,-24%[46.1 µM],10
SMILES,FMDV antiviral,HCV inh,Lassa entry inh,Marburg entry inh,HCMV inh
CC(C)C[C@@H](CN1CCC[C@@H]1CN1C(=S)NC[C@@H]1Cc1ccc(O)cc1)N1C[C@H](Cc2ccc(O)cc2)N(CCc2ccccc2)C1=S,?,nt,nt,nt,-31
COc1ccc2c(c1)c(CC(=O)Nc1c(C)cccc1C)c(C)n2C(=O)c1ccc(Cl)cc1,?,nt,0%[46.1 µM],-16%[46.1 µM],-17
CN(Cc1ccccc1)S(=O)(=O)c1cc(Br)cc2c1N(C(=O)C1CC1)CC2,3%,nt,?,-30%[46.1 µM],-71*
CCN(CCCNC(=O)c1cc2cc3ccc(OC)cc3nc2s1)c1cccc(C)c1,25%,nt,-13%[46.1 µM],-34%[46.1 µM],-68*
Cc1ccc(S(=O)(=O)Nc2c(C(=O)O)[nH]c3ccccc23)c(C)c1,18%,-2%,nt,nt,58
O=C(c1cc(-c2ccc(F)cc2)no1)N1CCN(Cc2ccc3c(c2)OCO3)CC1,0%,-2%,nt,nt,-16
COc1ccc(OC)c(NC(=O)Cc2c(C)n(C(=O)c3ccc(Cl)cc3)c3ccc(OC)cc23)c1,?,nt,?,-22%[46.1 µM],-71*
CN1OC(C)(CC(=O)NCc2nccs2)N=C1c1cccc(Br)c1 (stereo not given),nt,nt,nt,nt,-11
O=C(Nc1nc(-c2ccc(S(=O)(=O)N3CCCC3)cc2)cs1)C1COc2ccccc2O1 (stereo not given),?,2.2µM*,?,?,?
CCOc1cccc(/C=N/NC(=O)c2ccc3c(c2)OCCO3)c1O,10%,?,?,?,+
CCN(c1ccccc1)S(=O)(=O)c1ccc(NC(=S)NC(=O)c2cccs2)cc1,?,10µM*,?,?,?
Cc1cc(C)c(NC(=O)c2cccc(NC(=O)c3ccco3)c2)c(C)c1,-3%,-21%,nt,nt,5
O=C(Nc1ccccc1)Nc1nc(-c2ccc(F)c(F)c2)cs1,-23%,-23%,0%,-8%,nt
CCOC(=O)C1C(=O)C=C(c2ccc(C)cc2)CC1c1ccccc1 (stereo not given),-5%,-5%,16µM*,20%[46.1 µM],1
O=C1c2ccccc2C(=O)c2[nH]cnc21,-17%,-21%,nt,nt,-26
Clc1ccc(Cn2ncc3c(N4CCCCC4)ncnc32)c(Cl)c1,28µM*,5%,3%,2%,-21
Cc1ccc(S(=O)(=O)N2CCC(=O)N(C(COCc3cccc(C)c3)Cc3ccccc3)CC2)cc1 (stereo not given),-22%,?,15µM*,?,-6
CCCCc1c(-c2ccccc2OC)ncn1CCc1ccc(OC)cc1,22µM*,nt,nt,nt,-64*
c1ccc(-c2ccccc2OCCCN2CCCCCC2)cc1,-15%,?,nt,nt,-72*
COc1ccccc1Nc1nc(-c2sc(NC(=O)c3ccco3)nc2C)cs1,6%,?,nt,nt,1
COC(=O)N(C=Cc1ccc(OC)cc1)CCc1ccc(OC)c(OC)c1,nt,nt,nt,3%[14.2 µM],nt
Cc1cc(C(=O)OCC(=O)Nc2cc(S(=O)(=O)N(C)C)ccc2C)c2ccccc2n1,16µM*,20%,6%,-17%,-21
Cc1ccccc1-n1c(SCC(=O)Nc2ccccc2)nc2nc3c(cc2c1=O)CCCC3,-18%,?,-13%,?,-80*
